High-throughput results (PubChem BioAssay)
ADAM10 inh = human ADAM10 inhibitors, primary screen, biochemical, QFRET, HTS | inhibition, % at 7 µM | 370,000 compounds, 0.62% hits | recombinant ADAM10, EDANS/DABCYL FRET peptide cleavage, 3 h | AID 720582, 2013 | Disintegrin and metalloproteinase domain-containing protein 10 (Homo sapiens), O14672;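 active = inhibition above a per-campaign cutoff equal to the mean of compounds falling between control-based bounds plus 3 SD, cut at about 20% in these data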;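 note: 0% = DMSO wells while the 100% control is not disclosed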
HGIII-sPLA2 inh = human group III sPLA2 inhibitors, primary screen, biochemical, QFRET, BODIPY PC-A2 liposome substrate | 370,000 compounds, 0.56% hits | Group 3 secretory phospholipase A2 (Homo sapiens), Q9NZ20 | QFRET BODIPY PC-A2 liposome hydrolysis, fluorescence | AID 743126, 2013 | inhibition, % at 12.2 µM;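 active = inhibition above mean plus 3 SD of compounds lying within the high and low control bounds, cut at about 19% in these data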;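 note: 0% = median of test compound wells and 100% = no enzyme DMSO wells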
Target sequence (Q9NZ20 whole entry, looked up): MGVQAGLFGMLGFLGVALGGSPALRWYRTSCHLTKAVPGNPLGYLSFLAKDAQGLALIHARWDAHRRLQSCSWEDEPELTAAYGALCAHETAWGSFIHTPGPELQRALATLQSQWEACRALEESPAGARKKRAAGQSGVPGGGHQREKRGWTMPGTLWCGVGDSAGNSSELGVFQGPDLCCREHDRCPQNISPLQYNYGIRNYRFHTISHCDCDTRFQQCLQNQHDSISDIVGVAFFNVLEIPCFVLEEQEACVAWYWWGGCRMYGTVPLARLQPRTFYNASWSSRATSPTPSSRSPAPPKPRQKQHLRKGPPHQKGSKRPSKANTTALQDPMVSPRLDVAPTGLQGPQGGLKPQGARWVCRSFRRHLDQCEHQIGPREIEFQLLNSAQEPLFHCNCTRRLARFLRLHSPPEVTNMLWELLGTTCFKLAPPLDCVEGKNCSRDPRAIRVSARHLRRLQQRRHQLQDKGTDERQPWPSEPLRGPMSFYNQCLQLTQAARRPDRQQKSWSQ
PLC-gamma1 inh = PLC-gamma1 enzyme inhibitors, primary screen, biochemical, fluorescence, purified enzyme; fluorogenic substrate; inhibition, % at 12.2 µM; 370,000 compounds, 0.84% hits; in the data active = inhibition above about 9.5%
proKLK7 act = proKLK7 zymogen activators, primary screen, biochemical, fluorescence intensity. Kallikrein-7 (Homo sapiens), P49862. purified proKLK7, EDANS-DABCYL substrate fluorescence; 100% is mature enzyme control, 0% vehicle. activation, % at 7 µM. 370,000 compounds, 0.9% hits. AID 652039, 2013;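 active = activation above the mean of all tested compounds plus 3 SD, computed per campaign excluding outliers beyond control limits, cut at about 13% in these data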
ADAM17 inh = ADAM17 inhibitors, primary screen, biochemical, QFRET; Disintegrin and metalloproteinase domain-containing protein 17 (Homo sapiens), P78536; recombinant ADAM17, EDANS/DABCYL FRET peptide cleavage; inhibition, % at 6.95 µM; 370,000 compounds, 0.83% hits; AID 720648, 2013;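 active = inhibition above the mean of compounds lying between control limits plus 3 SD, set per campaign, cut at about 8.5% in these data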;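 note: 0% = DMSO-only wells as the low control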
PLCb3 inh = human PLC-beta3 inhibitors, primary screen, biochemical, fluorescence. 1-phosphatidylinositol 4,5-bisphosphate phosphodiesterase beta-3 (Homo sapiens), Q01970. Purified PLC-beta3, fluorogenic substrate. inhibition, % at 12.2 µM. 370,000 compounds, 0.18% hits;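 note: 0% = median of compound wells on plate and 100% = full blocker control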
PLCgamma1 ctr = PLC-gamma1 enzyme inhibitors, counter-screen for PLC-beta3 inhibitor project, biochemical, fluorescence | shares compounds with PLC-gamma1 inh | purified PLC-gamma1, fluorogenic substrate | inhibition, % at 12.3 µM | 3,300 compounds, 3.1% hits; in the data active = inhibition above about 9.5%
PLCb3 confirm = PLC-beta3 inhibitor confirmation, biochemical, fluorescence, purified enzyme | fluorogenic substrate fluorescence | shares compounds with PLC-gamma1 inh | 3,300 compounds, 1% hits | inhibition, % at 12.3 µM
* marks the source's active call; other numbers are inactive results; x = not tested or not shown. Only some compounds are listed: those with a hit (about 3.4% of all), similar ones and a draw of the others. Cut-off read from the data, not from the text of the source, unless noted: active = inhibition above about 11%; inactive = the rest.

SMILES	ADAM10 inh	HGIII-sPLA2 inh	PLC-gamma1 inh	proKLK7 act	ADAM17 inh	PLCb3 inh	PLCgamma1 ctr	PLCb3 confirm
Cc1ccc(CN2CCCCC(NC(=O)c3ccc(F)c(F)c3)C2=O)cc1 (configuration not stated)	0.2	4.4	-0.2	0.0	-2.9	2.1	x	x
O=C(O)c1[nH]c2ccccc2c1C(c1cc(Cl)cc([N+](=O)[O-])c1O)c1c(C(=O)O)[nH]c2ccccc12	4.2	-242.5	16.1*	0.2	1.6	-6.5	31.3*	-0.9
Cn1ccc2ccc(-c3ccc4c(c3)[C@]3(CCC[C@@H](OCc5ccccc5)[C@@H]3NC(=O)CCc3ccccc3)C(=O)N4Cc3ccccc3)cc21	-1.9	10.6	-0.5	-0.2	0.0	-1.9	x	x
c1ccc(N=Nc2ccc3cccccc2-3)cc1	2.1	16.1	1.4	-0.4	-1.6	-5.4	x	x
COc1ccccc1C(=O)N(C)c1nnc(-c2ccccc2)s1	13.5	5.9	9.7*	0.8	4.2	3.9	-1.3	1.6
Cn1nnnc1SCc1ccc(C(=O)Nc2nccs2)cc1	0.6	0.1	-0.9	0.5	-3.5	-0.6	x	x
C#CCCCN([C@@H](CC(C)C)C(=O)OC)S(=O)(=O)c1ccc(F)cc1Br	5.2	4.7	-2.2	0.0	0.8	0.1	x	x
O=C(NCCN1CCOCC1)c1ccc2c(c1)N(Cc1ccccc1)C(=O)CS2	-0.5	-4.6	0.9	0.4	-3.5	1.7	x	x
CCOC(=O)CSc1nnnn1-c1cc(OC)c(Cl)cc1OC	3.0	4.0	9.8*	0.0	-0.2	1.2	-4.4	-2.0
CN1C(=O)N(CC(=O)Nc2cccc(S(=O)(=O)N(C)c3ccccc3)c2)C(=O)C12CCCCC2	7.2	-22.9	14.3*	0.6	4.2	-0.2	-3.9	-2.6
CCOc1ccc(Cc2nc(C)c(CC(=O)N3CCOCC3)c(=O)[nH]2)cc1	7.2	4.7	10.5*	-0.1	4.4	3.2	-4.7	-3.0
O=S(=O)(CC1NCc2cc(F)ccc21)NCCc1ccccc1 (configuration not stated)	-14.1	6.3	-6.7	-0.3	-2.8	-11.1	x	x
C[C@H](NC(=O)OCc1ccccc1)P(=O)(O)O	4.8	0.0	2.6	0.2	-2.5	3.7	x	x
CCN1CCN(S(=O)(=O)c2cccc3nsnc23)CC1	1.0	-0.1	4.9	0.6	3.4	13.1*	-2.5	2.0
O=C(NCC1CCN(Cc2ccc(F)cc2)CC1)C1CCCN(c2ncnc3c2nc2n3CCCCC2)C1 (configuration not stated)	-5.3	-7.8	-1.3	0.8	-4.9	-5.5	x	x
COc1cccc(NC(=O)c2ccccc2Oc2ccccc2)c1	15.4	-13.5	9.8*	0.0	7.9	-4.9	-9.6	-8.1
C=CCN(CC#CC1=CCCCC1)Cc1ccc(OC)cc1OC	1.4	0.9	0.1	0.2	-0.6	2.2	x	x
Cc1ccc2nc(NC(=O)CN3C(=O)NC4(CCCCC4)C3=O)sc2c1	5.3	-8.7	11.9*	0.9	4.0	-0.4	0.1	0.9
Cc1ccc(NC2=C(Cl)C(=O)OC2OC(C)C)cc1 (configuration not stated)	5.0	4.2	4.4	-0.3	2.0	2.5	x	x
Cc1cccc(N2CCN(S(=O)(=O)c3cc4c(cc3Cl)NC(=O)CO4)CC2)c1C	16.5	-5.6	10.4*	-0.7	3.3	1.1	1.6	-2.7
O=S(=O)(c1cccc2cccnc12)N1CCC(c2cn3ccccc3n2)CC1	-37.4	-3.8	-13.8	-1.1	-7.7	-18.0	x	x
COCCC(=O)N1CCC(Oc2ccc(C(=O)N3CCCC(OC)C3)cc2)CC1 (configuration not stated)	4.8	4.3	3.8	0.2	-3.7	11.6*	-1.3	-6.8
O=C(CS(=O)c1ccc(F)cc1)Nc1ccccc1Cl (configuration not stated)	9.2	4.5	10.0*	-0.4	-1.6	2.3	6.1	-4.8
CCC(NC(=O)NC1CCCCC1)c1ccccc1 (configuration not stated)	7.4	10.1	9.5*	-1.0	4.8	11.7*	-3.8	0.2
Cc1ccc(-c2c(NC(=O)Nc3ccccc3)nc3ncccn23)cc1	-64.6	0.3	-188.0	5.9	-18.2	-231.8	x	x
SMILES	ADAM10 inh	HGIII-sPLA2 inh	PLC-gamma1 inh	proKLK7 act	ADAM17 inh	PLCb3 inh	PLCgamma1 ctr	PLCb3 confirm
COc1cc2c(cc1NC(=O)CSc1nnc(-c3cccc(Cl)c3)n1-c1ccccc1)oc1ccccc12	-12.6	10.3	-2.7	-0.6	-1.9	-0.9	x	x
CC(C)(NS(=O)(=O)OCC(Cl)(Cl)Cl)c1ccccc1	4.6	-5.4	3.1	0.6	1.1	4.8	x	x
CCOc1ncnc2c1sc1nc3c(cc12)COC(C)(C)C3	8.9	8.3	10.2*	0.5	4.0	2.4	-3.8	-1.4
COc1ccc(C(=O)Oc2ccc(C(C)=O)cc2)c(OC)c1	-4.6	-6.7	10.0*	0.2	-5.3	1.0	-3.9	-2.8
CC(C)CNc1cccc2c1S(=O)(=O)N(Cc1cn(Cc3ccc(F)cc3)nn1)Cc1ccccc1O2	-17.6	-4.4	-12.4	-10.5	0.5	-18.3	x	x
Cc1cccc(NC(=O)CCc2ccccc2)c1C	4.3	1.4	11.7*	0.4	2.8	3.5	-10.2	0.0
CCc1nc(SCC(=O)NCc2ccc(F)cc2)c2c(=O)n(C)c(=O)n(C)c2n1	-9.9	-0.1	46.3*	-0.1	-4.0	2.9	-8.6	-3.8
O=S(=O)(Nc1nc2ccccc2s1)c1cc(F)ccc1F	9.7	-23.8	9.5*	0.0	2.0	-0.8	-6.6	-3.2
Cc1ccc(CN2CCC[C@]3(N[C@H](c4ccccc4)[C@@H]4C(=O)N(C)C(=O)[C@@H]43)C2=O)cc1	1.6	3.6	12.2*	-0.2	8.2	8.3	-1.5	-0.7
CCn1c(=O)n(CC(=O)N2CCN(C(C)=O)CC2)c(=O)c2ccccc21	-12.4	1.1	-1.4	-0.4	-5.3	-2.2	x	x
COc1ccc(-n2c(SCC(=O)Nc3ccc4c(c3)OCCO4)nnc2-c2ccccc2)cc1	-0.5	-0.3	0.2	0.2	-0.3	0.6	x	x
